Data from PubChem BioAssay AID504362 (National Center for Advancing Translational Sciences (NCATS), 2011).
Inconclusive results are not listed. Activity calls are given as the source filed them. Calls come from the whole dose curve; as a rule, active = well fitted activation curve with a large enough effect; inconclusive = small, poorly fitted or top-dose-only effect; inactive = flat fitted curve, though single readings scatter.

Assay: qHTS Assay for Identifying a Potential Treatment of Ataxia-Telangiectasia: SAR for Probe
Conditions: F2112 A-T fibroblasts, NCS-induced pKAP1 AlphaLISA; series mostly up to 76.9 µM
Text: NIH Chemical Genomics Center [NCGC] NIH Molecular Libraries Probe Centers Network [MLPCN] MLPCN Grant: MH089030-01 Assay Submitter (PI): Wei Zheng and Yosef Shiloh Ataxia-telangiectasia (A-T) is a devastating and progressive disease for which, there is no cure. Although A-T is a multisystem disease, it is stereotyped characterized by its neurological symptoms such as truncal ataxia, due to cerebellar cortical degeneration of the Purkinje and granule cells. Other symptoms of A-T are telangiectasias (dilated blood vessels), primary immunodeficiency, marked sensitivity to ionizing radiation (IR), chromosomal instability and predisposition to cancer. The underlying genetic cause of A-T is null mutations in the ATM (A-T mutated) gene. ATM is a nuclear serine/threonine kinase that functions as a master regulator of the cellular responses to double strand breaks (DSBs) in the DNA. Upon activation by DSBs, ATM phosphorylates a plethora of downstream targets, including KAP-1 on […]. KAP-1 phosphorylation occurs shortly in response to DSBs and mediates global chromatin relaxation, which facilitates DSB repair. To screen for small molecules that will compensate for the loss of ATM in cells derived from A-T patients, we monitored KAP-1 phosphorylation as a readout for ATM-like activity using an AlphaLISA assay. This set of data is for analogs of the probe molecule in the primary screening assay.
qHTS Assay Protocol: Step,Parameter,Value,Description 1. Cell Plating, 3 ul, 500 cells/well in OPTI-MEM, 1% FBS, 1% Pen/Strep 2. Incubation, 16-24 hr, 37C, 5% CO2, 95% humidity 3. Library compounds, 23 nl, 76.7 - 0.61uM dilution series final concentration 4. Incubation, 60 min, 37C, 5% CO2, 95% humidity 5. Reagent, 1 ul, 1600 ng/ml NCS in PBS + 0.05% BSA + 0.005% Tween 20 6. Incubation, 30 min, 37C, 5% CO2, 95% humidity 7. Reagent, 1 ul, Premixed detection reagents and lysis buffer 8. Reagent, 1 ul, 0.6% Antifoam A 9. Incubation, 6 hr, 25C, 95% humidity 10. Readout, EnVision, EnVision plate reader. AlphaScreen 1536-well protocol Cells were plated using medium-binding white solid-bottom tissue culture treated Kalypsys plates. Multidrop dispense of 3 uL of F2112 (hTERT immortalized A-T patient fibroblast cells). Detection reagent and lysis buffer was 3.75nM Rab-a-pKAP1 antibody bound to 75 ng/ul AlphaScreen SA donor bead, 3.75 nM Biot-M-a-KAP1 antibody bound to AlphaLISA protein A acceptor bead, 0.5x protease inhibitor cocktail and 0.25x PerkinElmer lysis buffer. EnVision protocol for 1536-well AlphaScreen read (30ms excitation, 100ms read), about 10 min/plate.

Structure (SMILES)	Potency
CC1(C)C=Cc2c(O)cc(O)c(C(=O)/C=C/c3ccccc3)c2O1	46.3 µM (active)
C=CCSc1nc2ccccc2n1C(=O)/C=C/c1ccc(F)cc1	9.23 µM (active)
O=C(/C=C/c1ccccc1)n1cnc2ccccc21	inactive
COc1cc(/C=C/C(=O)n2cnc3ccccc32)cc(OC)c1OC	13 µM (active)
CC(C)=C/C=C/C(=O)c1ccccc1O	inactive
CN1CCN(c2nc(C3=C(c4c[nH]c5ccccc45)C(=O)NC3=O)c3ccccc3n2)CC1	inactive
C=CCSc1nc2ccccc2n1C(=O)/C=C/c1ccc(OC)c(OC)c1	14.6 µM (active)
COc1cc(/C=C/C(=O)c2ccccc2)cc(OC)c1OC	46.3 µM (active)
COc1c(C(=O)/C=C/c2ccccc2)ccc2c1C=CC(C)(C)O2	36.8 µM (active)
CC1(C)C=Cc2ccc(O)c(C(=O)/C=C/c3ccccc3)c2O1	36.8 µM (active)
